Only some compounds are listed: those with a hit (about 18% of all), similar ones and a draw of the others.
PLK1 PBD inh: qHTS for Inhibitors of PLK1-PDB (polo-like kinase 1 - polo-box domain): Primary Screen; Serine/threonine-protein kinase PLK1 (Homo sapiens), P53350; Plk1 PBD binding of FITC phosphopeptide, fluorescence polarization; Potency, µM, for inactives: max response, negative = inhibition, most hits filed as inhibitors; hit rate 2.8% among 360,000; AID 720504, 2013; note: series mostly up to about 57 µM; nearly all actives have a fitted effect of over 65% in size
TDP1 inh: qHTS Assay for Inhibitors of Tyrosyl-DNA Phosphodiesterase (TDP1) | Potency, µM (doses to about 130 µM), for the others: at the highest dose activity change, negative = inhibition, most hits filed as inhibitors | recombinant TDP1, AlphaScreen DNA substrate cleavage | hit rate 0.28% among 350,000 | Tyrosyl-DNA phosphodiesterase 1 (Homo sapiens), Q9NUW8; note: nearly all actives have a fitted effect of over 40% in size
Target sequence (Q9NUW8 whole entry, looked up): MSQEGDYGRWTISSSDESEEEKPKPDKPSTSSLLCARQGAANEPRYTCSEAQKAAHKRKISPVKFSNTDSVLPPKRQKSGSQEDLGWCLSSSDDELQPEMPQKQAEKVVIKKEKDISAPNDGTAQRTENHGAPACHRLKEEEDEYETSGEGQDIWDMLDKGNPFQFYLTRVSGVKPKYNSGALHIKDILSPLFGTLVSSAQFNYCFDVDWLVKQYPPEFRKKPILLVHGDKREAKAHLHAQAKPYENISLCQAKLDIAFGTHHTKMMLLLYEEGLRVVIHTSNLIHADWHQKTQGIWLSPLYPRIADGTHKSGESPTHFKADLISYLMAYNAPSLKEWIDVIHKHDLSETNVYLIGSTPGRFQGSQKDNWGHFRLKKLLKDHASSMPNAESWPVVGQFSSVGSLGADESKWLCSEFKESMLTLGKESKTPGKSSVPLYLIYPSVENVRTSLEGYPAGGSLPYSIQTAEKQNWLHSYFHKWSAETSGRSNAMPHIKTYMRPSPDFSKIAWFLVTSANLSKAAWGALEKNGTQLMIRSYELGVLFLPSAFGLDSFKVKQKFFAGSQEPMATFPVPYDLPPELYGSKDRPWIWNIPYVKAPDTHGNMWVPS
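Steps: enzyme plus compound, 15 min RT; add biotin/phosphotyrosine-FITC oligonucleotide (15 nM final), react 5 min; add donor/acceptor beads (10 ug/ml final), 10 min; read AlphaScreen. Tdp1 at 1 nM final.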
KAT2A inh: qHTS Assay for Inhibitors of GCN5L2; AID 504327, 2011; hit rate 0.21% among 390,000; Histone acetyltransferase KAT2A (Homo sapiens), Q92830; GCN5L2 HAT assay, ThioGlo1 CoA-SH fluorescence; Potency, µM (top dose mostly 58.9 µM), without a hit: top-dose activity change, negative = inhibition, actives largely listed as inhibitors
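Free CoA generated was detected with ThioGlo1 (50uM) fluorescence at Ex340nm/Em540nm, read immediately and after 20 min at room temperature. Enzyme, 20 nM in HEPES pH 7.5 buffer, saw compounds 15 min before adding 75uM H3(1-25) peptide and 70uM acetyl-CoA.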
DT40 TDP1 CPT: qHTS for Inhibitors of human tyrosyl-DNA phosphodiesterase 1 (TDP1): qHTS in cells in presence of CPT; chicken DT40 Tdp1-/-;hTDP1 cells + 20 nM CPT, ATP luminescence, 48 h; Potency, µM (titrated, usually from 46.2 µM), for the others: at the highest dose activity change, negative = growth inhibition, usual class: inhibitors; hit rate 12% among 420,000; note: nearly all actives have a fitted effect of over 55% in size
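Chicken DT40 Tdp1-/- cells stably complemented with human TDP1 were seeded at 400 cells/well in medium containing 20 nM camptothecin, exposed to pin-transferred compounds, and grown at 37 °C for at least 48 hr. Viability was read as ATP luminescence.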
DT40 TDP1 no CPT: qHTS for Inhibitors of human tyrosyl-DNA phosphodiesterase 1 (TDP1): qHTS in cells in absence of CPT. DT40 Tdp1-/- hTDP1 cells, no CPT, ATP luminescence, 48 h. Potency, µM (doses to about 46.2 µM), inactives show top-dose activity change, negative = growth inhibition, most hits filed as inhibitors. hit rate 15% among 420,000. AID 686978, 2013; note: nearly all actives have a fitted effect of over 55% in size
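Readout: luminescence from CellTiter-Glo after 30 min in the dark at RT. Cells: DT40 Tdp1-/- with stable hTDP1, 400/well. Exposure: compounds alone, ≥48 hr, 37 °C.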
VDR inhibitor: Inhibitors of the vitamin D receptor (VDR): qHTS | Vitamin D3 receptor (Homo sapiens), P11473 | VDR-SRC2-3 peptide fluorescence polarization, 2 h | Potency, µM, without a hit: max response, negative = inhibition, hits mostly inhibitors | hit rate 0.93% among 400,000 | AID 504847, 2011
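Measured by FP: displacement of SRC2-3 coactivator peptide from VDR by library compounds, following a two-hour ambient incubation.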
* = called active by the depositor; u = inconclusive; x = no result given; [ ] = dose if it differs, or a comment. Calls come from the whole dose curve; as a rule, active = well fitted curve in the direction sought with a large enough effect; inconclusive = small, poorly fitted or top-dose-only effect, or another doubt; inactive = no such curve, though single readings can be large; an effect the other way counts as inactive or inconclusive. % is set by controls: 0 for no effect and ±100 for the full control effect; potency is the fitted concentration of half-maximal effect.

SMILES | PLK1 PBD inh | TDP1 inh | KAT2A inh | DT40 TDP1 CPT | DT40 TDP1 no CPT | VDR inhibitor
COc1ccc(OC)c(NC(=O)CCN2C(=O)c3cccc([N+](=O)[O-])c3C2=O)c1 | 2% | x | -2% | -4% | 23% | 11%
COc1ccccc1CNC(=O)CCNS(=O)(=O)c1ccc2[nH]c(=O)oc2c1 | 34µM* | 2% | 2% | -22% | -2% | -16%
CC(=O)O[C@@]12CO[C@@H]1C[C@H](O)[C@@]1(C)C(=O)[C@H](O)C3=C(C)[C@@H](OC(=O)[C@H](O)[C@@H](NC(=O)OC(C)(C)C)c4ccccc4)C[C@@](O)([C@@H](OC(=O)c4ccccc4)[C@H]21)C3(C)C | x | x | x | 0.0011µM* | 0.0012µM* | x
CCOc1ccc(N2C(=O)CC(SCc3nc4ccccc4[nH]3)C2=O)cc1 (configuration not stated) | -13% | x | -10% | 16µM* | u | 10%
C/C(N)=C(/C#N)C(=O)COC(=O)Cc1coc2cc(C)ccc12 | -5% | x | -8% | 2% | 1% | -8%
C=CCc1cc(Cl)ccc1OCCCNCCO | -11% | -6% | 2% | u | 16µM* | 9%
COc1ccc(COc2cc(-c3cccc(OC)c3)nc3ccc(NC(=O)c4ccc(Cl)cc4)cc23)cc1 | -11% | 3% | -11% | u | 16µM* | -8%
C(=N\Nc1nc(-c2ccccc2)cs1)/c1cccs1 | 30µM* | 5% | -11% | u | u | 19%
CC(C)NC(=O)c1ccc(COc2cccc3ccccc23)o1 | -6% | x | x | u | 18µM* | x
O=C(NCC(c1ccco1)N1CCCC1)c1cn(-c2ccccc2)nc1-c1ccc(F)cc1 (configuration not stated) | -2% | -21% | 0% | 16µM* | 10µM* | 1%
Cc1ccc([N+](=O)[O-])cc1S(=O)(=O)N1CCN(C)CC1 | -6% | 4% | -1% | 14% | 3% | 2%
COc1ccc(OC)c(C(c2nnnn2C2CCCC2)N2CCN(c3ccccc3)CC2)c1 (configuration not stated) | -6% | 10% | -9% | u | 21µM* | 5%
CCC(=O)N1CCc2cc(Br)cc(S(=O)(=O)N3CCC(C(=O)Nc4ccccc4F)CC3)c21 | x | 5% | 1% | u | u | -11%
CC(C)=CCN1CCN(Cc2cccnc2)CC1CCO (configuration not stated) | -3% | 6% | 0% | 5% | 21% | -6%
COc1ccc(CN2C(=O)COc3ccccc32)cc1 | -1% | x | -7% | -1% | -20% | -1%
CCC(C)NC(=O)CSc1nc2cc3c(cc2c(=O)n1CCCC(=O)NCCc1ccc(OC)c(OC)c1)OCO3 (configuration not stated) | x | -1% | -13% | 4% | 8% | -15%
O=C1C(=Cc2ccccc2[N+](=O)[O-])Cc2ccccc21 | -21% | x | x | 2.6µM* | 3.3µM* | x
COC(=O)c1ccc(NC(=O)CC2C(=O)N(c3cccc(OC)c3)C(=O)N2Cc2cccc(OC)c2)cc1 (configuration not stated) | x | 6% | -6% | u | 15µM* | 2%
O=C(Nc1cscc1S(=O)(=O)c1ccccc1)c1ccccc1Cl | 5% | x | -5% | 7% | -11% | 7%
CN(C)c1nc(N)c(C(=O)Nc2cccnc2)nc1Cl | x | 6% | x | x | x | x
Cc1ccccc1Cn1c(CN2CCN(c3cc(Cl)ccc3C)CC2)nc2c1c(=O)[nH]c(=O)n2C | x | 1% | -2% | u | 13µM* | -16%
c1ccc(-c2nnsc2Sc2ccccn2)cc1 | -2% | -7% | -12% | 13% | 0% | -20%
CCCS(=O)(=O)NC(=O)C1(C)CCCN(C(=O)c2cccc(Cl)c2)C1 (configuration not stated) | 6% | x | x | 17% | -12% | x
O=S(=O)(NCC(c1cccnc1)N1CCN(c2ccc(F)cc2)CC1)c1cccs1 (configuration not stated) | -4% | 9% | -6% | u | u | -25%
CSc1ccc(N/N=C(/C#N)S(=O)(=O)C(C)(C)C)cc1 | 21µM* | 10% | -13% | u | u | -10%
SMILES | PLK1 PBD inh | TDP1 inh | KAT2A inh | DT40 TDP1 CPT | DT40 TDP1 no CPT | VDR inhibitor
CN1CCc2cc3c(c4c2C1CC41CCC(=NO)CC1)OCO3 (configuration not stated) | 3% | 7% | -4% | 3% | 0% | 6%
COc1ccc(NC(=O)N2CCN(c3cccc(C(F)(F)F)c3)CC2)cc1OC | -6% | 8% | -14% | u | 12µM* | 0%
COC(=O)c1scc(-c2ccc(C)cc2)c1S(=O)(=O)Nc1ccc(OC(F)(F)F)cc1 | x | 5% | -3% | -7% | -9% | 15%
COc1ccc(-c2ccnc3nc(N4CCN(c5ccccc5)CC4)nn23)cc1 | 0% | 3% | -15% | u | 21µM* | -8%
CCOC(=O)Cc1csc(NC(=O)c2c(O)c3c(n(CC(C)C)c2=O)CCCC3)n1 | 1% | -2% | 2% | 21µM* | u | 8%
C=CCn1c(SCC(=O)c2[nH]c(C)c(C(=O)OCC)c2C)nc2scc(-c3ccccc3)c2c1=O | -1% | -2% | -3% | 12µM* | 16µM* | -10%
CCO/C=C1/C(=O)N(CC)c2ccccc21 | 15µM* | 3% | -6% | -18% | u | -17%
CC1(C(=O)Nc2ccccc2F)CCN1C(=O)Cc1ccc(-c2ccccc2)cc1 (configuration not stated) | -5% | x | x | u | 15µM* | x
CCN(CC)C(=O)Cn1c(=O)n(Cc2ccc(C(=O)NCc3ccc(C)cc3)cc2)c(=O)c2ccccc21 | x | -8% | -2% | u | -24% | 3%
O=C(c1ccc([N+](=O)[O-])o1)N1CCN(Cc2ccccc2)CC1 | -2% | 5% | 0% | 15µM* | 26µM* | -12%
Cn1c(OCc2cccnc2)nc2c1c(=O)n(Cc1ccccc1)c(=O)n2C | -9% | 8% | 4% | u | 18µM* | -7%
O=C(c1ccc(COc2c(F)c(F)c(F)c(F)c2F)o1)N1CCOCC1 | -5% | 7% | -12% | -18% | u | 8%
CCC1Sc2ccc(S(=O)(=O)Nc3ccc(OC)c(OC)c3)cc2NC1=O (configuration not stated) | -13% | 4% | -15% | 21µM* | 8.2µM* | -6%
CCc1ccc(S(=O)(=O)NCc2nc(N3CCCC3)c3cccc(C)c3n2)cc1 | x | x | x | 7%[9.04 µM] | u | x

Screening results from PubChem BioAssay.
